Most compounds without a hit are left out; they make up all but 1.6% or so of the library.
dFosB act: activators of delta FosB homodimer, primary screen, biochemical, fluorescence polarization, TAMRA-CDK5 oligo, single point; Protein FosB (Mus musculus), P13346; purified delta FosB; percent of positive-control signal above neutral wells; hit rate 0.99% among 340,000; activation, % at 25 µM;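 active = mean activation above about 17%, with every replicate also reaching it, limit read from the data, passing the limit was not always enough; inconclusive = only one of the two conditions met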
Target sequence (P13346 whole entry, looked up): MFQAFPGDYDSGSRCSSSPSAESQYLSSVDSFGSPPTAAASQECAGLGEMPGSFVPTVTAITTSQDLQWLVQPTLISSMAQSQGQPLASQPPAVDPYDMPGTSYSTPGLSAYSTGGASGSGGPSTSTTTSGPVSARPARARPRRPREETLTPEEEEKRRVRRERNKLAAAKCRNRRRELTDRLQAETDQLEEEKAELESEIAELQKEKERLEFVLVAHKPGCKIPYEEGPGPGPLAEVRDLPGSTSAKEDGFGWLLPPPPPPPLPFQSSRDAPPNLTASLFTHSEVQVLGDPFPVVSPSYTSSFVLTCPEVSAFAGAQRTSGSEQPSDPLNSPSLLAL
B2AR ag: beta2AR agonists driving receptor internalization, primary screen, cell-based, FAP fluorogen, flow cytometry; response, % (test concentration not listed); Beta-2 adrenergic receptor (Homo sapiens), P07550; Am2.2-beta2AR cells; hit rate 0.43% among 340,000; AID 504454, 2011;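 active = response above a set limit, near 3 SD of response in nonfluorescent compounds, cut at about 42% in these data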
Dyrk1A ADPGlo: rat Dyrk1A kinase inhibitors, primary screen, biochemical, single point, plate reader. inhibition, % at 12.5 µM. hit rate 0.43% among 310,000. ADP-Glo luminescence, NFATc1 peptide; in the data active = inhibition above about 50%;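 also: plate controls were vehicle with enzyme for no effect and no enzyme for full effect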
A1 inh: caspase 3/7 activation in MEF A1-2A-BIM cells, primary screen, A1 inhibitor project, cell-based, luminescence, HTS. Caspase-Glo 3/7 luminescence, 3 h; percent of clofoctol response, vehicle zero. caspase activation, % (test concentration not listed). hit rate 0.066% among 330,000. AID 2462, 2010;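 active = over half of replicate activation scores above 10%, or exactly half above 10 with the replicate mean above 10; inconclusive = replicate mean below 10 yet half the replicates above 10; inactive = over half of replicates below 10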
An asterisk follows results filed as active; u = inconclusive; x = not tested or not shown.

SMILES	dFosB act	B2AR ag	Dyrk1A ADPGlo	A1 inh
O=C(CCCCCN1C(=O)c2ccccc2C1=O)Nc1ccccc1	-1	-19	-8	1
COC(=O)c1ccc(CNC(=O)[C@@H]2CCCN2S(=O)(=O)c2ccccc2F)cc1	1	4	-2	1
Cc1cc(C(=O)CSc2nnc(-c3cccc(F)c3)n2N)c(C)n1Cc1ccc2c(c1)OCO2	6	82*	1	0
CN(C)c1ccc(NC(=O)CSc2n[nH]c(-c3ccncc3)n2)cc1	3	-5	9	x
COc1ccc(C(=O)/C(C#N)=N/Nc2ccc([N+](=O)[O-])cc2)cc1	-8	46*	-8	2
O=C(COC(=O)c1ccc2c(c1)OCO2)NCc1ccc2c(c1)OCO2	3	-2	0	0
O=[N+]([O-])c1cc(Br)c(Nc2ccccc2)c([N+](=O)[O-])c1	0	47*	-6	0
CC(NC(=O)COC(=O)c1ccc2c(c1)S(=O)(=O)N=C1CCCCCN12)C12CC3CC(CC(C3)C1)C2 (stereo not drawn)	4	-9	-2	7.2*
CCCCCOc1ccc(Br)cc1/C(C)=N/NC1=NCCN1	3	44*	2	0
COC(=O)c1c(NC(=O)CSc2ncnc3c2cnn3-c2ccccc2Cl)sc2c1CCCC2	-13	3	2	-1
C=C1C(=O)C=C2CN(C(=O)c3ccccc3)[C@@](Cc3ccc(F)cc3)(C(=O)OC)[C@@H]12	9	79*	x	0
CC(C)OCCCNC(=O)c1cn(C)c2ccc(S(=O)(=O)N(C)C3CCCCC3)cc2c1=O	-21	4	0	1
CN(C)CCOC(=O)c1ccc2[nH]c3c(c2c1)CSCC3	28*	-4	6	2
O=C(C#Cc1cccc([N+](=O)[O-])c1)c1ccccc1	-3	88*	-8	1
Cc1noc(C)c1C(=O)OCC(=O)Nc1ncc(Cl)c(C)c1Cl	-10	-7	0	0
COC(=O)c1c(C)oc2ccc(N(C(=O)Oc3ccccc3)S(=O)(=O)c3ccc(Cl)c([N+](=O)[O-])c3)cc12	-6	60*	-15	0
Cc1ccc(Nc2nc(NCc3ccco3)c3ccccc3n2)cc1	58*	29	2	-6
Cc1cc(NC(=O)c2ccc(COc3ccccc3Cl)o2)no1	7	5	-4	0
CCC1CCCCN1S(=O)(=O)c1ccc(C(=O)N(CCCN(C)C)c2nc3cc4c(cc3s2)OCO4)cc1 (stereo not drawn)	24*	18	3	2
CCCCNc1c(-c2ccc(SC(C)CC)c(OC)c2)nc2ccc(Cl)cn12 (stereo not drawn)	7	52*	4	-1
Cc1nn(Cc2ccccc2Cl)c2sc(C(=O)NC(C)(C)C)cc12	-13	-4	1	0
O=c1c(OC2OC(CO)C(O)C(O)C2OC2OC(CO)C(O)C(O)C2O)c(-c2ccc(O)cc2)oc2cc(O)cc(O)c12 (stereo not drawn)	-9	3	23	0
Cc1c(C)c(C)c(C(=O)CCc2cccc(NC(=O)CCC(=O)O)c2)c(C)c1C	3	1	-1	11*
COC(=O)C=C1CCC2C3CCC4=CC(=O)CCC4(C)C3C(=O)CC12C (stereo not drawn)	-16	94*	5	x
Cc1cccc(NC(=O)C2CCCN(S(=O)(=O)c3ccc4[nH]c(=O)ccc4c3)C2)c1 (stereo not drawn)	45*	3	7	1
SMILES	dFosB act	B2AR ag	Dyrk1A ADPGlo	A1 inh
COc1ccc(/C=C/C(=O)O)cc1S(=O)(=O)N1CCC(C)CC1	-5	6	1	1
CNC(=O)CSc1nc2ccccc2c(=O)n1CCc1ccccc1	-4	-7	-3	0
CN(CC(=O)N1CCN(c2cccc(Cl)c2)CC1)S(=O)(=O)c1cccs1	-2	53*	-1	1
CCOc1nc(NCc2ccco2)nc(Nc2ccc(OC)cc2)n1	0	0	5	-1
O=C1C=C(Nc2ccc(O)cc2)C(=O)c2ccccc21	-11	-8	13	-8
COc1ccc(C(=O)NC(CCSC)C(=O)NC2CC2)cc1 (stereo not drawn)	-2	-2	x	1
CCCCNc1c(-c2ccc(-c3ccc(OC)cc3)c(OC)c2)nc2ccccn12	-3	46*	2	x
